In PubChem BioAssay AID2284354 (EPA ToxCast):
Results filed as inconclusive are left out. Calls of active or inactive are those of the source. How the source made its calls: active means hit-call score of the fitted dose curve at least 0.9, where 1 is the maximum; inconclusive means response in the unintended direction; inactive means score below 0.9.

biological target: human Retinoid X Receptor beta (RXRb), RXRB (gene 6257) (UniProt P28702); test: ATG_hRXRb_EcoTox2: Attagene TRANS-FACTORIAL EcoTox-2 HepG2 Assay for human Retinoid X Receptor beta (RXRb)
Experimental: ATG_EcoTox2 is a cell-based, multiplexed assay created by modifying the existing Attagene TRANS-FACTORIAL system to include a panel of nuclear receptors from some or all the following species: human (Homo sapiens), african clawed frog (Xenopus laevis), rainbow trout (Oncorhynchus mykiss), japanese medaka (Oryzias latipes), and zebrafish (Danio rerio). The ECOTOX2-FACTORIAL format uses HepG2, a human liver cell line, with measurements taken at 24 hours after chemical dosing in a 24-well plate. ATG_hRXRb_EcoTox2 is one of 29 assay components calculated in the ATG_EcoTox2 assay. It is designed to make measurements of mRNA induction, a form of inducible reporter, as detected with fluorescence intensity signals by Reverse transcription polymerase chain reaction (RT-PCR) and Capillary electrophoresis technology.The assay endpoint ATG_hRXRb_EcoTox2 was analyzed in the positive analysis fitting direction relative to DMSO as the negative control and baseline of activity. Using a type of inducible reporter, measures of mRNA for gain-of-signal activity can be used to understand the reporter gene at the transcription factor-level as they relate to the gene RXRb. Furthermore, this assay endpoint can be referred to as a primary readout, because this assay has produced multiple assay endpoints where this one serves a reporter gene function. To generalize the intended target to other relatable targets, this assay endpoint is annotated to the nuclear receptor intended target family, where the subfamily is non-steroidal.
Human liver HepG2 cells are transiently transfected with multiple reporter transcription units (MRTUs) in 6-well plates using FuGene 6 reagent (Roche; 3 ml FuGene/1 mg DNA). The MRTU constructs are regulated by a cis-regulating element (promoter). Each RTU expresses a GAL4-UAS that regulates the transcription of a nearby target reporter gene sequence. A major difference between the CIS and TRANS system is that in CIS activities of endogenous TFs are measured, whereas the TRANS assay evaluates changes in activities of exogenous, chimeric NR-Gal4 proteins. […] At the end of 24 hour incubation, total RNA was isolated using TriZol reagent (Invitrogen). The isolated RNA is then reverse-transcribed using oligo(dT) primer and Mo-MLV reverse transcriptase (Invitrogen) with DNAse I (Ambion) treatment for 30 min. The one-tenth of the produced cDNA was amplified by PCR using Taq DNA polymerase (Invitrogen) and two reporter sequence-specific primers. […] The fragments were purified using Qiaquick PCR columns (Qiagen), analyzed on an ABI 3130xL genetic analyzer (Applied Biosystems) with peak positions identified by using a set of X-rhodamine (ROX)-labeled MapMarker1000 molecular weight standards (BioVentures). […]

Sequence of human Retinoid X Receptor beta (RXRb), RXRB (gene 6257) (P28702 whole entry, looked up): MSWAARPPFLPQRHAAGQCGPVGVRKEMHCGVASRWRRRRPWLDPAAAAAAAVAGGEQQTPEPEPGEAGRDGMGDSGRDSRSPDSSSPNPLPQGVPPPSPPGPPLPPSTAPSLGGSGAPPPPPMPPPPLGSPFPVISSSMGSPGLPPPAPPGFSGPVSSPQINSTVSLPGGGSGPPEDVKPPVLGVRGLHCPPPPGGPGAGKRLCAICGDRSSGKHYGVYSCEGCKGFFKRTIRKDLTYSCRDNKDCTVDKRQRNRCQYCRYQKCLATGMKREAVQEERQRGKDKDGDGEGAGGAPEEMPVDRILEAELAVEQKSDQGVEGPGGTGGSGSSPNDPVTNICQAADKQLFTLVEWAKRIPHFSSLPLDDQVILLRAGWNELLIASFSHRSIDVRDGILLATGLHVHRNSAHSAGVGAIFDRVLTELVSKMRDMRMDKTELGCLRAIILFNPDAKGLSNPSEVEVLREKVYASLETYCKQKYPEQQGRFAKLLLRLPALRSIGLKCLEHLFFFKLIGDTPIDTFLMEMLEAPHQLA

| Compound | AC50 | outcome |
| --- | --- | --- |
| CCCCOCN(C(=O)CCl)c1c(CC)cccc1CC | 36.6 µM (active) |  |
| O=C(O)C(F)(F)C(F)(F)C(F)(F)C(F)(F)C(F)(F)C(F)(F)C(F)(F)F | 29 µM (active) |  |
| O=S(=O)(O)C(F)(F)C(F)(F)C(F)(F)C(F)(F)C(F)(F)C(F)(F)F |  | inactive |
| [Cl][Sn]([c]1ccccc1)([c]1ccccc1)[c]1ccccc1 | 0.041 µM (active) |  |
